Inconclusive results are not listed. Unmarked numbers belong to inactive results. Calls come from the whole dose curve; as a rule, active = well fitted activation curve with a large enough effect in the signal ratio in the repeat runs (not every such curve was filed as active); inconclusive = weak or mixed curves; inactive = flat fitted curve, though single readings scatter; the % refers to the signal ratio.
Test: qHTS assay to identify small molecule agonists of H2AX (AID 1224845)
Conditions: CHO-K1 phospho-H2AX Ser139 HTRF, 3 h; series mostly up to 154 µM; activation (H2AX phosphorylation): at the top concentration
Description: National Center for Advancing Translational Sciences [NCATS]
NIH Chemical Genomics Center [NCGC]
U.S. Environmental Protection Agency [EPA]
National Institutes of Environmental Health Sciences [NIEHS]
National Toxicology Program [NTP]
U.S. Food and Drug Administration [FDA]
HTRF phospho-H2AX (Ser139) assay (Cisbio Bioassays, US) enables the quantitative detection of the histone variant H2AX when phosphorylated on serine 139. When double-stranded DNA breaks, either by ionizing radiation or endogenous physiological processes, H2AX becomes phosphorylated at Ser139. This phospho-Ser139 serves as a sensitive biomarker for the detection of such breaks, localizing the site of DNA repair. So, HTRF phospho-H2AX Ser139 is a pertinent assay to study genome stability, the cell cycle, DNA repair, and it serves as a biomarker for cancer, and to understand aging. Wild type CHO-K1 cells were used to identify the inducers of Phospho-H2AX Ser 139 from the Tox21 10K compound collections.
Tox21 Assay Protocol Summary:
The CHO-K1 cells suspended in culture medium containing 10% FBS were dispensed at 1000 cells/ 3 ul/well in 1536-well white wall/solid bottom plates (Greiner Bio-One North America, NC) using a Multidrop Combi (Thermo Fisher Scientific Inc., Waltham, MA). After the assay plates were incubated at 37C overnight, 23 nl of compounds at 15 concentrations (from 5-48 columns) or positive control (from 1 to 4 columns) were transferred to the assay plates using a Pintool station (Wako, San Diego, CA) into each well resulting in a final DMSO concentration of 0.76%. After 3hr incubation at 37C, 1 uL/well Supplemented Lysis buffer (diluted 100 fold blocking reagent in lysis buffer) (HTRF Phospho-H2A.X (S139) Assay kit from Cisbio US Inc., Bedford, MA) was added using a Flying Reagent Dispenser (FRD) (Aurora Discovery, CA). After 10sec spin at 1000 rpm in a plate centrifuge, the assay plates were incubated at room temperature for 30 min. Then followed by the addition of 1 uL/well detection buffer (containing a mixture of two antibodies, one labeled with cryptate, Anti pH2AX (S139)-K and another labeled with d2, Anti H2AX-d2) using FRD. After incubation at room temperature for 24 hr, the time resolved fluorescence at excitation 320 nm and emissions at 665 nm and 620 nm was measured using an Envision plate reader (PerkinElmer, Waltham, MA).
% is set by controls: 0 for no effect and ±100 for the full control effect.

Structure (SMILES)	activation (H2AX phosphorylation)
CC(C)NC[C@@H](O)COc1cccc2ccccc12	-4.51% [at 70.9 µM]
C[C@]12CCC(=O)C=C1CC[C@@H]1[C@@H]2CC[C@@]2(C)[C@H]1CC[C@]2(O)C(=O)CO	-6.15% [at 70.9 µM]
Nc1ccc2ccccc2c1S(=O)(=O)O	-2.73%
CC/C=C\CCOC(=O)CCCCC	-2.03%
O=C(CCCl)NCc1ccccc1	-1.8% [at 70.9 µM]
Cc1cccc(C)c1NC(=O)CN1CCCCCC1	-0.505% [at 70.9 µM]
C1CSCCS1	-2.32%
C[C@@H]1CN(c2c(F)c(N)c3c(=O)c(C(=O)O)cn(C4CC4)c3c2F)C[C@H](C)N1	0.193% [at 31.6 µM]
CC(C)OC(C)C	-2.34%
CCC(=O)O[C@]1(C(=O)SCF)[C@H](C)C[C@H]2[C@@H]3C[C@H](F)C4=CC(=O)C=C[C@]4(C)[C@@]3(F)[C@@H](O)C[C@@]21C	-4.27% [at 70.9 µM]
O=C(O)[C@@H]1CSCN1	-0.144% [at 70.9 µM]
CCc1cc2cc(OC)c(OC)cc2c(Cc2ccccc2)n1	-0.754% [at 70.9 µM]
CCN(CC)CCNC(=O)COc1ccc(Cl)cc1	-6% [at 70.9 µM]
CCCC1CCC(=O)O1 (stereo not given)	-1.76%
CCOC(=O)C1CC(=O)C(=C(O)C2CC2)C(=O)C1 (stereo not given)	-1.63%
Cc1cc2c(s1)Nc1ccccc1N=C2N1CCN(C)CC1	1.71% [at 70.9 µM]
CC(Oc1c(Cl)cccc1Cl)C1=NCCN1 (stereo not given)	-0.538% [at 70.9 µM]
CCCCCCCCCC/C=C/C#N	3.89%
Oc1ccccc1F	1.88%
O=C1CCCCC1C1CCCCC1 (stereo not given)	3.53%

Structure (SMILES)	activation (H2AX phosphorylation)
C/C(=N\O)[C@@H](C)NCC(C)(C)CN[C@H](C)/C(C)=N/O	0.193% [at 70.9 µM]
CNCCC(Oc1ccccc1OC)c1ccccc1 (stereo not given)	-3.26% [at 70.9 µM]
CCCCCCC	-3.43%
CCCCC(=O)O[C@]1(C(=O)CO)[C@H](C)C[C@H]2[C@@H]3CCC4=CC(=O)C=C[C@]4(C)[C@@]3(F)[C@@H](O)C[C@@]21C	-0.419% [at 70.9 µM]
CCCCCCCCOC(=O)CCCCCCCCC(=O)OCCCCCCCC	-1.45%
CN(C)C(=O)NC1(c2ccccc2)CCN(CCC[C@]2(c3ccc(Cl)c(Cl)c3)CCCN(C(=O)c3ccccc3)C2)CC1	5.48% [at 31.6 µM]
CCOC(=O)c1ccccc1O	0.0662% [at 70.9 µM]
O=C1N(c2ccccc2)c2ccccc2C1(Cc1ccncc1)Cc1ccncc1	-1.25% [at 70.9 µM]
O=C1C=CC(=O)O1	-2.25%
CCCOc1ccc2c(c1)CC[C@@H]1[C@@H]2CC[C@]2(C)C(OC)CC[C@@H]12 (stereo not given in full)	-2.03% [at 70.9 µM]
Cc1cn([C@@H]2O[C@H](CO)[C@@H](O)[C@@H]2F)c(=O)[nH]c1=O	0.0165% [at 70.9 µM]
O=S(=O)(O)C(F)(F)F	0.965%
CC1(C)C(=O)N(Cl)C(=O)N1Br	0.512%
CCCCC1CCC(=O)O1 (stereo not given)	0.616%
CC1=C2[C@H](/C=C(\C)C(=O)O)CC[C@@H](C)[C@H]2CC1	1.91%
C[C@@H]1CN(c2c(F)c(F)c3c(=O)c(C(=O)O)cn(C4CC4)c3c2F)C[C@H](C)N1	-0.115% [at 31.6 µM]
C1CCOC1	-2.46%
COc1ccc(S(=O)(=O)Nc2nnc(CC(C)C)s2)cc1	-1.39% [at 70.9 µM]
CC1(C)O[C@@H]2C[C@H]3[C@@H]4CCC5=CC(=O)CC[C@]5(C)[C@@]4(F)[C@@H](O)C[C@]3(C)[C@]2(C(=O)CCl)O1	0.5% [at 70.9 µM]
C=O	0.459%

Source: PubChem BioAssay (Tox21)
